Rows were chosen to be rich in hits. Some 3.9% of all compounds tested hit in one or more screens of this group.
CCHF vOTU inh-1 = blocks the CCHF virus ovarian tumor domain protease; CCHFV vOTU protease, Pep-AMC fluorescence; AID 651958; 0.55% of 370,000 active; inhibition, % at 11.5 µM; note: 0% = vehicle wells with enzyme and 100% = no enzyme wells
BoNT-F LC inh = blocks Botulinum neurotoxin F light chain protease; Multiplex microsphere protease cleavage assay, flow cytometry; inhibition, % at 10 µM; 0.22% of 360,000 active; AID 588497; in the data active = inhibition above about 35%, passing the limit was not always enough; inconclusive = no clear call, values can overlap the other calls; note: plate controls were buffer without enzyme for full effect and enzyme alone for no effect
Anthrax LF inh2 = inhibitors of Bacillus anthracis lethal factor protease. 0.12% of 360,000 active. inhibition, % at 10 µM. AID 588501. multiplex microsphere protease cleavage assay, LF. P15917; in the data active = inhibition above about 30%; inconclusive = no clear call, values can overlap the other calls; note: plate controls were buffer without enzyme for full effect and enzyme alone for no effect
Target sequence (P15917 whole entry, looked up): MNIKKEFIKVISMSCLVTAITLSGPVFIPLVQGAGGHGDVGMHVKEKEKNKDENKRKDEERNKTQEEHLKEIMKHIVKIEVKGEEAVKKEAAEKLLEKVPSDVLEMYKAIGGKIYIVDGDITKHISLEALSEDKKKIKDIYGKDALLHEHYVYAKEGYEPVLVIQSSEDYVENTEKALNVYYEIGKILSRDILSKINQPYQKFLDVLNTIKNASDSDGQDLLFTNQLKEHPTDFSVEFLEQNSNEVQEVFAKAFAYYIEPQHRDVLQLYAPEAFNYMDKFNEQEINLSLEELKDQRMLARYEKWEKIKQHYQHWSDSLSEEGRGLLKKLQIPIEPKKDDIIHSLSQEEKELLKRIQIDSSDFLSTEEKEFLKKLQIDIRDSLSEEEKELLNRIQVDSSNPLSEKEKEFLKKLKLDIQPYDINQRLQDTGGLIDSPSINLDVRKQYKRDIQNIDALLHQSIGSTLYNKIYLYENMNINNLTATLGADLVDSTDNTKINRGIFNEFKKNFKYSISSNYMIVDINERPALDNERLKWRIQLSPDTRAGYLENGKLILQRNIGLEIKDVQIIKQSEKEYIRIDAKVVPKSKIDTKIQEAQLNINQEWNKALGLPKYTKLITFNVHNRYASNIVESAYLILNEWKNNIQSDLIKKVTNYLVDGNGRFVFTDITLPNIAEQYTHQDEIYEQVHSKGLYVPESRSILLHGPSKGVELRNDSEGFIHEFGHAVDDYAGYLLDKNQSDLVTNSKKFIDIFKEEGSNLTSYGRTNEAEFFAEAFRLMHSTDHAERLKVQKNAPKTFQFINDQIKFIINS
3CLpro inhibitor = SARS-CoV 3CLpro protease inhibition | inhibition, % at 6 µM | recombinant SARS-CoV 3CLpro, quenched FRET peptide cleavage | P0C6X7 | 0.14% of 290,000 active; in the data active = inhibition above about 12%
BoNT-A LC inh2 = inhibitors of Botulinum neurotoxin A light chain protease. multiplex microsphere protease substrate cleavage, flow cytometry. inhibition, % at 10 µM. 0.17% of 360,000 active. AID 588499; in the data active = inhibition above about 30%; inconclusive = no clear call, values can overlap the other calls; note: plate controls were buffer without enzyme for full effect and enzyme alone for no effect
Autofluor counter = counter-screen for toxin protease inhibitors: compound fluorescence | fluorescence intensity (concentration not given with the values) | compound autofluorescence counterscreen, microsphere flow cytometry; hits give high values | 3.1% of 360,000 active; in the data active = fluorescence intensity above about 16000; inconclusive = no clear call, values can overlap the other calls
CCHF vOTU inh-2 = confirmation of CCHF virus vOTU protease inhibitors; inhibition, % at 11.5 µM; AID 686976; Recombinant CCHFV vOTU, Pep-AMC fluorescence; 17% of 1,900 active; shares compounds with CCHF vOTU inh-1
* marks the source's active call; other numbers are inactive results; ? = inconclusive; / = not tested or not shown. Cut-off read from the data, not from the text of the source, unless noted: active = inhibition above about 30%; inactive = the rest.

SMILES	CCHF vOTU inh-1	BoNT-F LC inh	Anthrax LF inh2	3CLpro inhibitor	BoNT-A LC inh2	Autofluor counter	CCHF vOTU inh-2
O=C(NCc1ccc(F)cc1)C1CCCN(c2nc3ccccc3o2)C1 (stereo not drawn)	3	/	/	/	/	/	/
COc1cccc(-c2nnc3sc(-c4ccc(Br)o4)nn23)c1	2	/	/	/	/	/	/
C=CCC[C@@H](CCCCC)OC(=O)/C=C/[C@H](O)[C@@H](O)C[C@H](O)CC=C	34*	-1	-4	/	0	4342	18
COc1ccc(/C=C\C(=O)NCc2ccc3[nH]c(C)cc3c2)cc1OC	-2	-12	-6	0	-1	6657	/
O=C(Nc1ccc(Cl)cc1)c1csc(-c2ccncc2)n1	-8	2	-1	3	-1	3893	/
C#CCn1cnc2c(oc3ccccc32)c1=O	/	/	/	0	/	/	/
COC(=O)[C@]12C[C@H](CC(=O)N3CCN(C(=O)c4ccco4)CC3)C(=O)N(Cc3ccc4c(c3)OCO4)C1=C[C@H](C(C)(C)C)O[C@@H]2C	11	/	/	/	/	/	/
Cc1ccc(C)c(S(=O)(=O)N2CCCC2CNC(=O)C(=O)NCC2CCCO2)c1 (stereo not drawn)	4	-9	2	/	-1	5396	/
Cc1cccc(NC(=O)c2sc3nc4c(c(-c5cccs5)c3c2N)CN(C)CC4)c1	30*	-96	-13	-14	4	1751	48*
CC1(C)CC(=O)C(C=Nc2ccc(N)cc2)=C(O)C1	63*	-6	-6	4	0	3950	-8
CCOC(=O)C1CCCN(C(=O)c2cccc(S(=O)(=O)N(Cc3ccccc3)c3ccccc3OC)c2)C1 (stereo not drawn)	36*	5	4	/	3	5577	-12
Nc1ccc2nc(-c3ccc(-c4nc5ccc(N)cc5[nH]4)cc3)[nH]c2c1	36*	/	/	-17	/	/	-9
O=S(=O)(NCc1nnc2ccccn12)c1ccc(Cl)cc1	-15	-17	2	/	?	6963	/
CSCCCNC(=O)c1oc(=O)c2ccccc2c1-c1ccc(C)cc1	1	/	/	/	/	/	/
CC(C)Oc1ccc(S(=O)(=O)N2CCOCC2)cc1NC(=O)CN1C(=O)c2ccccc2C1=O	36*	-3	7	/	-1	5606	-20
Cc1cc(Cl)cc(C)c1OCC(=O)NC1CCCCCC1	5	-10	0	/	0	3889	/
O=C1C(Cl)=C(NCCCO)C(=O)c2ccccc21	45*	15	2	3	1	2142	48*
COc1ccc(C(=O)NC(=S)Nc2cccc3cc(O)ccc23)cc1OC	31*	-12	-6	4	-3	6421	-11
COc1ccc(/C=C2/SC(=S)N(Cc3ccccc3)C2=O)cc1O	2	16	0	0	18	2980	/
COc1ccccc1/C=C1\SC(=S)N(NS(=O)(=O)c2ccc(C)cc2)C1=O	36*	-6	-3	4	-2	3813	1
Cc1ccc(S(=O)c2ccc([N+](=O)[O-])c3nonc23)cc1 (stereo not drawn)	32*	0	4	/	4	2848	18
COc1cc(Cc2nccc3cc(OC)c(OC)cc23)c(S(=O)(=O)O)cc1OC	71*	-25	-2	-1	-1	3324	-13
COc1cc(O)c(NC(C)=O)c2nonc12	40*	27	6	-3	?	5994	-20
O=C(c1cccc(S(=O)(=O)N2CCCCCC2)c1)N1CCN(c2ccccc2)CC1	8	-4	-2	6	-1	4203	/
C=CC[C@H](CC(=O)N(CCO)Cc1ccccc1)C(=O)N[C@@H](COC(=O)[C@@H](CC=C)CC(=O)OC(C)(C)C)Cc1c[nH]c2ccccc12	33*	-6	-8	/	-1	3668	2
SMILES	CCHF vOTU inh-1	BoNT-F LC inh	Anthrax LF inh2	3CLpro inhibitor	BoNT-A LC inh2	Autofluor counter	CCHF vOTU inh-2
CCCCOc1ccc(C(=O)N/C(=C/C=C/c2ccccc2)C(=O)O)cc1	29	-2	-3	4	0	4622	/
Cc1ccnn1CC(=O)N/N=C/c1cn[nH]c1-c1ccccc1	-6	-1	-2	-2	-1	6822	/
CCOc1ccccc1-n1c(SCC(=O)N2CCCC2)nnc1-c1ccc(O)cc1	-3	-1	0	-5	-1	10502	/
O=C(Nc1nccs1)C(F)(F)C(F)(F)C(F)(F)C(=O)Nc1nccs1	113*	-1	-2	1	0	3342	0
CCOc1cccc(CNc2ccc(O)cc2)c1OCc1ccccc1Cl	44*	-9	-6	1	-1	3306	3
CCOC(=O)COc1c(Br)cc(C2NC(=O)NC(C)=C2C(C)=O)cc1OC (stereo not drawn)	3	2	-2	-3	4	15350	/
Cc1ccc(CNc2ccc(O)cc2)cc1	63*	-36	-4	5	0	4101	72*
Cc1cccn2c(=O)nc(SCC(=O)NC3CCCC3)nc12	7	-4	0	/	2	5725	/
COc1ccc(C(C)=O)c2c(O)cccc12	31*	-6	1	0	0	2530	-17
CC1(C)NC(=O)N(CC(=O)Nc2ccc(-n3cnnn3)cc2)C1=O	-6	-2	9	/	0	2912	/
CCNc1oc(-c2ccccc2F)nc1S(=O)(=O)c1ccccc1	/	6	0	-3	4	4097	/
COc1ccccc1N1CCN(C(c2cc3ccc(C)cc3[nH]c2=O)c2nnnn2C2CCCC2)CC1 (stereo not drawn)	5	5	-8	3	4	14791	/
Cc1ccc(C(=O)N2CCCc3ccccc32)c(F)c1F	9	10	7	6	0	3804	/
Oc1ccc(Cl)cc1CNc1cccc2cccnc12	102*	?	-26	3	2	3461	-4
CCc1ccc(S(=O)(=O)Nc2cc(SCC(=O)O)c(O)c3ccccc23)cc1	114*	2	-1	5	-1	3330	101*
N#C/C(=C\Nc1ccc2c(c1)OCCO2)c1nc2ccccc2[nH]1	32*	-7	-16	1	-2	6112	3
COc1cc(Nc2ccccc2Cl)c([N+](=O)[O-])nc1[N+](=O)[O-]	31*	-4	-8	1	0	7121	-7
O=C(Cc1cccs1)N1CCCC(c2nc3c(nnn3Cc3ccc(F)cc3)c(=O)[nH]2)C1 (stereo not drawn)	-9	-1	0	1	2	15568	/
COc1cc(C=c2c3ccccc3n3c2cc(-c2ccccc2)[n+]3C)cc(OC)c1OC	85*	-48	-23	/	4	2785	69*
Cn1nc(C(C)(C)C)cc1NC(=O)C1(C)CCN1C(=O)CC(c1ccccc1)c1ccccc1 (stereo not drawn)	33*	-6	-7	/	0	3069	-11
CCCCCOc1ccc(NC(=O)C2OC3OC(C)(C)OC3C3OC(C)(C)OC23)cc1 (stereo not drawn)	-9	-3	-2	2	0	2407	/
